Assay outcomes as filed in PubChem BioAssay.
FMDV antiviral – High Throughput Screening for Foot and Mouth Disease Virus Antivirals. FMDV antiviral cell-based qHTS. 1.2% of 410,000 active. Potency, µM (doses to about 57.9 µM), for inactives: at the top dose activity change, negative = inhibition, usual class: inhibitors. AID 1159524, 2015; calls by dose curve; tested in HEK293T cells; also: read-out not given here; potency is read from the fitted curve at half-maximal effect; nearly all actives have a fitted effect of over 45% in size
HCV inh – qHTS Assay for Inhibitors of Hepatitis C Virus (HCV) | Potency, µM (titrated, usually from 41.8 µM), without a hit: at the highest dose activity change, negative = inhibition, most hits filed as inhibitors | 3.4% of 340,000 active | Huh7.5.1 HCVcc-Cre infection, luciferase reporter, 44 h; active = well fitted inhibition curve with a large enough effect; inconclusive = small, poorly fitted or top-dose-only effect, or another doubt; inactive = no such curve, though single readings can be large or run the other way; also: potency is read from the fitted curve at half-maximal effect
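Luciferase read-out (15 sec integration) after a 15 min room-temperature substrate step quantifies HCVcc-Cre infection. Cells, 1,000 per well, had compound added 4 h post-plating, then virus at ~0.5 moi, and were cultured 44 h.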
HCMV inh – qHTS Assay for inhibitors of the human cytomegalovirus (HCMV) | AID 1259415, 2018 | HFF cells, HCMV-luciferase reporter, 72 h; hits give low values | activity change, negative = inhibition, % at 57.5 µM | 4.5% of 410,000 active; in the data active = activity change below about -60%; inconclusive = no clear call, values can overlap the other calls; inactive = above about -39%
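Two-dose cell screen: HFF monolayers treated with compounds and infected with luciferase-expressing HCMV at 1 PFU/cell, 72 h at 37C, then lysed for luciferase measurement.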
Vaccinia Venus – qHTS for Stage-Specific Inhibitors of Vaccinia Orthopoxvirus: Venus Reporter Primary qHTS; 0.46% of 330,000 active; Vaccinia virus Venus reporter expression, fluorescence; Potency, µM (highest dose often 36.5 µM), inactives show at the highest dose activity change, negative = inhibition, most hits filed as inhibitors; AID 720580, 2013; calls by dose curve; tested in A549 cells; also: potency is read from the fitted curve at half-maximal effect; nearly all actives have a fitted effect of over 30% in size
Vaccinia mCherry – qHTS for Stage-Specific Inhibitors of Vaccinia Orthopoxvirus: mCherry Reporter Primary qHTS; Vaccinia virus mCherry reporter infection, fluorescence; Potency, µM (highest dose often 36.5 µM), without a hit: top-dose activity change, negative = inhibition, most hits filed as inhibitors; 0.63% of 310,000 active; AID 720579, 2013; calls by dose curve; tested in A549 cells; also: potency is read from the fitted curve at half-maximal effect; nearly all actives have a fitted effect of over 35% in size
The depositor's hits bear a star; i = inactive; ? = inconclusive; · = not tested or not shown; + = active, no number; ! = not confirmed by another sample; [ ] = remark or other dose. Hits are enriched below; roughly 7.3% of the tested compounds scored in any of these assays. % is scaled to controls: 0 for no effect and ±100 for the full control effect.

SMILES | FMDV antiviral | HCV inh | HCMV inh | Vaccinia Venus | Vaccinia mCherry
COc1ccc(CNC(=O)CN2C(=O)COc3ccc(S(=O)(=O)Nc4ccccc4)cc32)cc1 | 21.4% | · | 2.9 | -1.9% | -2.3%
CCC[C@H]1[C@@H](NS(=O)(=O)c2ccc([N+](=O)[O-])cc2)CC[C@@]23CCCN2C(=O)CCC[C@@H]13 | · | · | -6.7 | · | ·
CC1=Nc2cc(C(=O)NCCCN3CCN(C)CC3)ccc2Sc2ccc(C)cc21 | 1.7% | -28.5% | -23.9 | · | ·
COc1ccc(NS(=O)(=O)c2cc(NC(=O)Cc3n[nH]c(=O)c4ccccc34)ccc2OC)cc1 | 22.3% | ? | 0.0 | -15.3% | -14.2%
CCOc1ccc(OCc2ccc(C(=O)O)o2)cc1 | 8.91µM* | 1.6% | 29.9 | -10.2% | -15.7%
S=C(NCc1ccco1)N1CCN(c2nc(-c3ccc(Cl)cc3)cs2)CC1 | ? | ? | -74.1* | -23.7% | -26.7%
Cc1ccc(S(=O)(=O)N(C)CC(=O)N(C)CCOc2ccccc2)cc1 | -12.0% | · | 35.6 | -13.9% | -17.1%
Cc1ccc(C(=O)Nc2ccc(-c3csc(C)n3)cc2)cc1 | 0.6% | ? | ? | -23.9% | -4.3%
CCc1cc(-c2n[nH]c(C)c2-c2nc3ccccc3n2C)c(O)cc1O | ? | ? | -71.4* | -26.0% | -28.3%
O=C(Nc1ccc(Cc2ccncc2)cc1)C1CCC(N2C(=O)C3C4C=CC(C5CC45)C3C2=O)CC1 (configuration not stated) | 14.1µM* | 8.91µM* | -84.9* | · | ·
COc1ccc(C)cc1Nc1n[n+](-c2ccccc2)c(-c2c(OC)ccc3ccccc23)s1 | ? | 31.6µM* | -100.9* | ? | 14.1µM*
COc1ccccc1CNC(=O)N1CCN(S(=O)(=O)c2ccc(Cl)cc2)CC1 | -9.9% | 18.6% | -14.9 | -11.2% | i
COc1ccc2c(c1)CCC1=C2NC(=S)NC1c1ccc(N(C)C)cc1 (configuration not stated) | ? | 11.2µM* | -35.3 | -27.9% | ?
CCOc1ccccc1NC(=O)Cn1c(=O)n(-c2ccc(C)cc2)c(=O)c2c1cnn2C | 0.0% | · | 13.0 | 8.2% | -4.2%
COc1ccccc1CNC(=O)CCC1N=C2c3ccccc3N=C(SCc3cccc(Cl)c3)N2C1=O (configuration not stated) | -26.9% | · | -30.6 | ? | 3.98µM*
C=CCCC1CN(Cc2ccc(OC)cc2)S(=O)(=O)c2c(cccc2N(C)S(=O)(=O)c2ccc(C)cc2)O1 (configuration not stated) | · | · | -18.5 | · | ·
CCCCn1c(OC(=S)N(CC)CC)cc(C)nc1=S | 0.0% | · | · | -16.7% | -25.6%
CCN(CC)CCNc1nc(-c2cccs2)c(CC(=O)O)s1 | -12.3% | 14.0% | -87.2* | -11.7% | i
O=C(Nc1nc(-c2ccco2)c(-c2ccco2)s1)c1c(F)cccc1Cl | -23.7% | 14.1µM* | -19.4 | · | ·
CCOc1ccc(NC(=O)Cc2ccc(-n3c(C)nc4cccnc43)cc2)cc1 | -14.5% | · | ? | -7.3% | -11.1%
COc1cccc(C(=O)Nc2nc(-c3ccc(S(=O)(=O)N4CCOCC4)cc3)cs2)c1 | ? | 10µM*! | -87.5* | -26.5% | -25.4%
COc1cc(/C=C/c2ccc3cccc([N+](=O)[O-])c3n2)ccc1OCC#N | -22.9% | 4.47µM* | -93.4* | -18.7% | ?
O=C(CN1CCSC1=O)N1CCN(S(=O)(=O)c2ccc(Cl)cc2)CC1 | ? | 1.0% | -60.4* | -11.4% | -21.5%
COc1cc(C2C(C#N)=C(N)OC3=C2C(=O)CC(C)(C)C3)cc2c1OCO2 (configuration not stated) | -8.1% | 10µM* | -0.4 | -19.0% | -14.1%
CN1CCN(c2ncc3nc(-c4cccc(C#N)c4)c(=O)n(C)c3n2)CC1 | 0.7% | · | · | · | ·
SMILES | FMDV antiviral | HCV inh | HCMV inh | Vaccinia Venus | Vaccinia mCherry
CC1CCN=C(N)S1 (configuration not stated) | -11.9% | 18.8% | 1.6 | -18.0% | -0.6%
S=C(NCCCc1cnc[nH]1)NCCCN(Cc1ccc(Cl)cc1)c1ncc(Br)cn1 | · | · | · | ? | -25.0%
Cc1ccc(OCC(=O)NCC(=O)OCc2cc(=O)n3nc(C(C)C)sc3n2)cc1 | 7.5% | · | -1.4 | -5.0% | -7.8%
O=C(CCNNC(=O)c1ccncc1)NCc1ccccc1 | -24.5% | 13.8%[8.37 µM] | -103.1* | -9.7% | -12.6%
COc1cc(/C=N/NC(=O)c2ccc(N)cc2)ccc1OC(=O)c1cccc(C)c1 | 0.0% | ? | -5.2 | -22.9% | -15.0%
Cc1ccc(S(=O)(=O)N(CC(=O)N2CCOCC2)c2ccc(C(C)C)cc2)cc1 | 53.3% | -4.3% | -19.4 | 8.1% | -7.7%
O=[N+]([O-])c1ccc(CS(=O)c2ccccc2)cc1 (configuration not stated) | 8.3% | 3.9% | -5.5 | -6.8% | i
CCOc1ccc(S(=O)(=O)N2CN(c3cccc(C(C)=O)c3)c3nc4ccccc4nc32)cc1 | -14.8% | ? | -71.4* | -6.9% | i
CC1CCN(C(=O)Cn2cc(SCC(=O)Nc3ccccc3C(F)(F)F)c3ccccc32)CC1 | ? | · | -64.4* | -7.5% | 6.2%
Cc1ccc(S(C)(=O)=O)cc1C(=O)Nc1cccc(S(=O)(=O)N2CCCCCC2)c1 | -19.0% | ? | -30.3 | · | ·
c1ccc(-[n+]2nc(Nc3cccc4ccccc34)sc2-c2c3ccccc3cc3ccccc23)cc1 | -9.0% | 3.55µM* | · | -29.0% | i
Cc1ccc(NC(=O)Cn2nc(C(=O)O)c3ccccc3c2=O)cc1S(=O)(=O)N1CCCCC1 | 39.8µM* | 17.7% | 2.1 | -9.6% | -20.9%
C=CCn1c(SCC(=O)NC2CCCC2)nc2c([nH]c3ccccc32)c1=O | 8.7% | -3.9% | -90.1* | -7.5% | -6.4%
OCCN1CCN(c2nccn3ccnc23)CC1 | -6.6% | · | 5.9 | 4.1% | -6.7%
ClCCn1cnc2c(SCc3ccccc3Cl)ncnc21 | 10.1% | -15.7% | -76.3* | 30.9% | ?
Cc1ccc(N2C(=O)CS(=O)(=O)C23C(=O)N(Cc2ccccc2C)c2ccccc23)cc1Cl (configuration not stated) | -24.8% | · | -7.9 | -6.3% | -7.4%
CNC(=O)C1CC(=O)N(CCc2ccc(C)cc2)C1 (configuration not stated) | 14.2% | 14.7% | -69.5* | -6.1% | -13.5%
Nc1c(C(=O)Nc2ccc3c(c2)OCCO3)nnn1Cc1ccc(Cl)cc1 | 46.9% | -13.4% | 28.9 | -19.0% | -21.4%
COc1ccc(C(=O)C2CCCN(C(=O)CCc3ccccn3)C2)c(C)c1 (configuration not stated) | -12.5% | ? | -12.3 | · | ·
O=C(COC(=O)c1ccc(O)cc1O)NC12CC3CC(CC(C3)C1)C2 | 23.7% | 12.6µM* | 7.2 | · | ·
Cc1ncc2c(c1CNC(=O)c1ccc3c(c1)OCO3)CCN(C(=O)c1cccc(-n3cccn3)c1)C2 | 0.2% | · | · | -2.5% | -8.1%
Cc1ccc(C(=O)n2c(N)nc3ccccc32)cc1 | 10µM* | 2.6% | ? | ? | -3.6%
